# HP1b chromo inh: blocks HP1-beta chromodomain binding to methylated histone tails; P83916; AlphaScreen HP1-beta / biotin-H3K9me3 peptide binding; Potency, µM (titrated, usually from 114 µM), for the others: at the highest dose activity change, negative = inhibition, usual class: inhibitors; 0.56% of 390,000 active; further: nearly all actives have a fitted effect of over 70% in size
# Target sequence (P83916 whole entry, looked up): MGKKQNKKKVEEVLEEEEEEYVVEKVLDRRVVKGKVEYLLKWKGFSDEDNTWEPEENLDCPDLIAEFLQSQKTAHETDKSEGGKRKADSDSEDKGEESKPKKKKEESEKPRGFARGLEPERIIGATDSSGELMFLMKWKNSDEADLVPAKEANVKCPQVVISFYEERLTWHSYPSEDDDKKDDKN
#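 Compound inhibition of the preformed complex between 50 nM HP1-beta and 50 nM biotinylated H3K9me3 peptide was read by AlphaScreen. Buffer was PBS pH 7.4 with 0.01% Tween-20. Incubations ran 30 min at room temperature, with 10 ug/mL donor/acceptor beads.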
# GLS inhibitor: blocks human kidney-isoform glutaminase activity | O94925 | GLS enzymatic activity, qHTS titration | Potency, µM (top dose mostly 45.5 µM), without a hit: top-dose activity change, negative = inhibition, hits mostly inhibitors | 0.21% of 410,000 active | AID 624170; further: on the % scale 0 is the no-effect control and ±100 the full control effect
#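 Coupled fluorescence readout: glutamate oxidase/HRP/Amplex Red detect glutamate formed by hKGA from L-glutamine (1 mM solution added). Buffer 45 mM KH2PO4 pH 8.2, 0.02% Tween-20; reads at t0 and 30 min RT.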
# BAZ2B block: BAZ2B (human) inhibition; Q9UIF8; AlphaScreen BAZ2B-H3K14Ac peptide displacement; Potency, µM (series often up to 114 µM), without a hit: at the highest dose activity change, negative = inhibition, hits mostly inhibitors; 4.4% of 360,000 active; further: on the % scale 0 is the no-effect control and ±100 the full control effect; nearly all actives have a fitted effect of over 60% in size
#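 Inhibition is scored as reduced AlphaScreen emission. The BAZ2B/b-H3(5-23)K14Ac complex (50 nM each) in PBS pH 7.4, 0.01% Tween-20 meets compound (up to 110 uM) for 30 min at RT before bead addition.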
# G9a inh: blocks human histone lysine methyltransferase G9a; Q96KQ7; G9a H3K9 monomethylation, AlphaScreen, 2 h; Potency, µM (titrated, usually from 102 µM), for inactives: at the top dose activity, negative = inhibition, hits mostly inhibitors; 8.8% of 350,000 active; further: on the % scale 0 is the no-effect control and ±100 the full control effect; nearly all actives have a fitted effect of over 75% in size
# Target sequence (Q96KQ7 913-1193 limits assumed): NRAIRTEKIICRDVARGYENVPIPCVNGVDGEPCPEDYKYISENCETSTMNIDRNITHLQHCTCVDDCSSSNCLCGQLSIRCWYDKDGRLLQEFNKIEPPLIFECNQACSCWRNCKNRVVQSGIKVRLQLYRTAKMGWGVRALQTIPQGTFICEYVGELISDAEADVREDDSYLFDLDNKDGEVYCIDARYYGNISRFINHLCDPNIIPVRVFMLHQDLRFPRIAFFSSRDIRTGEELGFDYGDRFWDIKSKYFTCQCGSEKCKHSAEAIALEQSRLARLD
#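 AlphaScreen detection with an anti-monomethyl H3K9 antibody quantified product after a 2 h room-temperature reaction containing 500 nM biotinylated H3K9 peptide, 20 µM SAM and 20 nM enzyme, which had been preincubated 15 min with compound.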
# JMJD2A Tudor inh: JMJD2A Tudor domain (human) inhibition. O75164. AlphaScreen JMJD2A-Tudor / H3K4me3 peptide binding. Potency, µM (series often up to 114 µM), for inactives: at the highest dose activity change, negative = inhibition, hits mostly inhibitors. 4.4% of 390,000 active; further: on the % scale 0 is the no-effect control and ±100 the full control effect; nearly all actives have a fitted effect of over 50% in size
# * = called active by the depositor; ? = inconclusive; . = no result shown; ! = repeats disagree; [ ] = remark or other dose. An excerpt weighted towards active compounds, which were near 10% of everything screened. The call rests on the fitted dose curve; in most records, active means well fitted curve in the direction sought with a large enough effect; inconclusive means small, poorly fitted or top-dose-only effect, or another doubt; inactive means no such curve, though single readings can be large; an effect the other way counts as inactive or inconclusive. Potency means the concentration at half of the fitted maximal effect.
SMILES,HP1b chromo inh,GLS inhibitor,BAZ2B block,G9a inh,JMJD2A Tudor inh
NC(=O)c1ccc[n+]([C@H]2O[C@@H](COP(=O)([O-])OP(=O)(O)OC[C@H]3O[C@@H](n4cnc5c(N)ncnc54)[C@H](O)[C@@H]3O)[C@H](O)[C@@H]2O)c1,22.7%,-9.0%,35.5µM*,-24.8%[12.7 µM],79.4µM*
C[C@H](CO)N1C[C@H](C)[C@@H](CN(C)C(=O)NC2CCCCC2)Oc2ccc(NS(C)(=O)=O)cc2C1=O,24.2%,5.0%,.,.,-4.2%
CCC(=O)NC(c1ccccc1)c1c(O)ccc2ccccc12 (stereo unspecified),14.6%,6.2%,-3.9%,4.9%,-28.7%
COc1cc(C(CC(=O)NCc2ccc(F)cc2)N2Cc3ccccc3C2=O)cc(OC)c1OC (stereo unspecified),18.2%,2.9%,-7.9%,-5.5%[59 µM],-4.1%
CC(C)c1cc2c(c(O)c1O)[C@@]13CCCC(C)(C)C1CC2OC3=O (stereo partly specified),?,-12.6%,-38.4%,0.891µM*,39.8µM*
CC(=O)N1CCN(c2cc(-c3ccccc3)nc3cc(-c4cccc(Cl)c4)nn23)CC1,.,-8.3%,.,.,.
COc1ccc(N2C(=O)CSC23C(=O)N(CC(=O)NC2CCCCC2)c2ccccc23)cc1 (stereo unspecified),32.0%,-5.9%,8.3%[57.1 µM],-16.3%[59 µM],-9.7%
COc1ccc(S(=O)(=O)NCC2CCCN(Cc3cn(C)nc3C)C2)cc1 (stereo unspecified),10.9%,2.1%,20.1%,23.5%,-22.1%
Cc1oc(-c2cccc(Cl)c2)nc1CS(=O)(=O)CC(=O)NC1CC1,87.7%,6.5%,-25.3%,50.1µM*,-14.5%
CCN1CCN(c2ccc(S(=O)(=O)N3CCOCC3)cc2NC(=O)CC(C)C)CC1,43.6%,-3.1%,-23.0%,0.5%[12.7 µM],-9.8%
Cc1ccc(S(=O)(=O)c2nc(-c3ccccc3)oc2N2CCCC2)cc1,?,8.5%,?,1.26µM*,28.2µM*
O=C(O)c1cccc(NC(=O)c2ccc3c(c2)C(=O)N(Cc2ccco2)C3=O)c1,24.6%,?,?,.,-12.6%
S=C(NC1CCCC1)N1CCN(c2ccccn2)CC1,10.0%,6.4%,4.1%,3.4%,-20.0%
COCc1nnc(NC(=O)C2CC(=O)N(c3ccc(C)c(Cl)c3)C2)s1 (stereo unspecified),-8.4%,-10.7%,-5.3%,15.8µM*,-12.8%
O=C(Nc1cc(Cl)cc(Cl)c1)c1coc(=O)c(Br)c1,-11.3%,0.0%,56.2µM*,50.1µM*,-31.7%
O=[N+]([O-])c1ccccc1/C=C\C=N\N1CCN(c2ccccc2)CC1,?,11.7%,3.98µM*,11.2µM*,10µM*
Cc1ccc2nc3sc(C(=O)N4CCOCC4)c(N)c3cc2c1,47.0%,-14.5%,-1.8%,14.1µM*,?
Cc1nc(NCCCn2ccnc2)c2ccccc2n1,20.6%,3.8%,-8.6%,-0.8%[59 µM],89.1µM*
CSc1nc(N)c2c3c(sc2n1)CN(C)CC3,33.1%,-15.8%,0.6%,-18.5%,-2.8%
Cc1ccccc1C1c2[nH]c3ccccc3c2CCN1Cc1cccn1-c1ncccn1 (stereo unspecified),-11.5%,-7.1%,25.1µM*,50.1µM*,?
CC1(C)Cc2cccc(Oc3cc(NN4CCCCC4)c([N+](=O)[O-])cc3[N+](=O)[O-])c2O1,-11.4%,-2.4%,?,35.5µM*,?
CCC(C)NC(=O)C1CCN(C(=O)c2ccccc2)CC1 (stereo unspecified),13.2%,1.3%,6.2%,.,-11.7%
COc1ccccc1-c1nc2s/c(=C\c3cccs3)c(=O)n2n1,-37.7%,-1.6%,-32.8%,2.82µM*,-5.3%[11.4 µM]
Cc1occc1-c1nnc(SCC(=O)NCCc2ccccc2)n1C(C)c1ccccc1 (stereo unspecified),8.6%,13.5%,?,56.2µM*,-25.5%
COc1ccccc1C(=O)Nc1nnc(SCC(=O)NCC2CCCO2)s1 (stereo unspecified),23.6%,5.6%,-25.1%,.,-5.2%
SMILES,HP1b chromo inh,GLS inhibitor,BAZ2B block,G9a inh,JMJD2A Tudor inh
CCCC1=Nc2cc(C(=O)N3CCC(C(=O)OCC)CC3)ccc2Sc2ccccc21,18.5%,2.0%,-34.3%,?,?
O=C(CSc1nnc(-c2ccncc2)o1)N1CCCC1,29.8%,8.5%,-4.5%,-5.5%,2.5%
Cc1cccc(-n2ccnc2SCC(=O)Nc2cccc3ccccc23)c1,?,-14.5%,15.8µM*,12.6µM*,31.6µM*
O=C(Cc1cccs1)Nc1nnc(SCC(=O)N2CCCCC2)s1,21.8%,3.6%,-29.0%,-32.1%[12.7 µM],-13.4%[57.1 µM]
O=C(N/N=C/c1ccc(-c2cccc(C(F)(F)F)c2)o1)c1cccc(F)c1,3.9%,0.7%,-5.6%,17.2%[59 µM],-27.0%
O=C1C=C(c2ccc(C(=O)O)cc2)C[C@@H](c2ccc(F)cc2)C1,42.4%,7.0%,.,.,-13.7%

# High-throughput results (PubChem BioAssay)
